This is an account of results in PubChem BioAssay AID1259416 (Broad Institute, 2018).

Each structure is given as a SMILES string. Among all 69,000 compounds or so, about 2,600 (3.8%) were called active. For the sample, actives were picked, then their nearest neighbours and some compounds at random. A number with no mark means an inactive call. No stated cut-off is given here; in the data, active means activity change below about -70% (passing the limit was not always enough); inconclusive means no clear call, values can overlap the other calls.

The experiment can be described thus: T. gondii growth inhibition with IFN-gamma, primary screen, cell-based (AID 1259416).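 Further: host cells are HeLa cells infected with Toxoplasma gondii.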 Particulars: Toxoplasma gondii growth in IFN-gamma-treated host cells; stronger effect = lower value; concentration not given here.
For the compound `CC1=C(C(=O)NCCCN2CCCCC2)C2(CCN(S(C)(=O)=O)CC2)OC1=O`, the activity change, negative = inhibition is 16.4%.
With `Cc1ccc2c(c1C)-n1cccc1C1(CCN(S(=O)(=O)c3ccc(C4CCCCC4)cc3)CC1)N2`, the activity change, negative = inhibition was 30.2%.
For `COc1cc(-c2nc(CN3[C@@H]4CC[C@H]3CNC(=O)C4)c(C)o2)cc2c1OCO2` the value was -3.36%; for `O=C(c1cnccn1)N1CCC2(CC(=O)N(c3cccc(F)c3)C2)C1` (stereo unspecified), -1.06%; for `c1cnc2c(-c3cc(N4CCOCC4)ncn3)cccc2c1`, 12.9%.
For `Cc1ccc(S(=O)(=O)Nc2ccc3c(c2)C(=O)N([C@H](C)CO)C[C@@H](C)[C@H](CN(C)S(=O)(=O)c2cccs2)OCCCC[C@@H](C)O3)cc1` the value was -131% (active).
`Cc1nc(C)n(CCC(=O)N2CCN(S(=O)(=O)c3ccccc3)CC2)n1`: the activity change, negative = inhibition was 55.6%.
On to `C[C@@H]1CN([C@H](C)CO)C(=O)c2cccc(NC(=O)NC3CCCCC3)c2O[C@H]1CN(C)Cc1ccc(C(F)(F)F)cc1`, for which the activity change, negative = inhibition was -74.3% (active).
For `O=C(CN1CCN(c2ccccn2)CC1)Nc1ccc(Br)cc1` the value was -9%.
Turning to `Cc1nc(C)c(S(=O)(=O)NC(CCN2CCOCC2)c2ccccc2)s1` (stereo unspecified), the activity change, negative = inhibition was 12.7%.
For `C[C@@H]1CN([C@H](C)CO)C(=O)c2cc(NC(=O)Cc3ccccc3)ccc2O[C@@H](C)CCCCO[C@@H]1CN(C)Cc1ccncc1` the value was 31.6%.
For `c1ccc2ncc(-c3ccncn3)cc2c1` the value was 1.85%.
For `C[C@@H](O)C#Cc1ccc([C@H]2[C@@H](CO)N3CCCCN(CC4CC4)C[C@@H]23)cc1` the value was -5.07%.
Take `Cc1ccsc1C(=O)N1CCC2(C1)CN(c1cccc(F)c1)C(=O)CN2C` (stereo unspecified): the activity change, negative = inhibition was -102% (active).
Then `CCOc1cccc(CC(=O)N2CCc3c([nH]c4ccccc34)C2c2ccc(OC)cc2)c1OCC` (stereo unspecified), with 213%; and `Cc1nc2c(c(N3CCN(C(=O)c4ccccc4F)CC3)n1)CN(Cc1ccccc1)CC2`, with -27.3%; and `Cc1cccc(Nc2nc(C(=O)Nc3cccc(Cl)c3C)nc3ccccc23)c1`, with -75.4% (active).
For `O=C(C1CCOCC1)N1CC(=O)N2[C@H](CO)[C@H](c3ccc(C#CC4CCCCC4)cc3)[C@H]2C1`, the activity change, negative = inhibition is 19.2%.
For `Cc1ccc(CC(=O)c2cccnc2)cc1` the value was 14%.
For `CC(C)(C)c1ccc(C(=O)NC(=S)Nc2ccc(N3CCCCC3)cc2)cc1` the value was -87.8% (active).
In the case of `CS(=O)(=O)Nc1ccc(-n2cnc(-c3ccccc3)c2)cn1`, the activity change, negative = inhibition was 11.6%.
For `COc1ccc(CCCOC(Cn2ccnc2)c2ccc(OC)cc2)cc1` (stereo unspecified) the value was -83.3% (active); for `Cc1cc(NC(=O)CC2CCCCC2)n(-c2ncnc3c2cnn3-c2ccc(Cl)cc2)n1`, 16.1%; for `CC(C)(C)c1nc(-c2cccc(NS(=O)(=O)c3c(F)cccc3F)c2F)c(-c2ccnc(N)n2)s1`, -83.7% (active).
In the case of `O=C1c2cc(OCCN3CCCCC3)ccc2-c2ccc(OCCN3CCCCC3)cc21`, the activity change, negative = inhibition is -90% (active).
For `CC(=O)N1CCC(C(=O)NCc2ccccc2)(N(C(=O)c2ccc(C)cc2)c2ccc(F)c(F)c2)CC1` the value was -32.1%; for `O=C(Nc1ccc(C(F)(F)F)cn1)Nc1ccc(-c2ccccc2)s1`, -27.9%; for `CCC(=O)N1Cc2cc(C(=O)NCc3cccc(F)c3)nc(-c3cccc(C4=CCCC4)c3)c2[C@H]1CCO`, -51.7%.
`CO[C@@H]1CN(C)C(=O)c2cc(NC(C)=O)ccc2OC[C@H](C)N(C(=O)Cc2ccccn2)C[C@@H]1C`: the activity change, negative = inhibition is 163%.
For `Cc1cccc(Nc2nc(C(=O)Nc3cccc4c3CCCC4)nc3ccccc23)c1` the value was -67.4%; for `COc1cccc(CC2(CO)CCN(c3ncnc4sccc34)CC2)c1`, -61.2%; for `Cc1ccc2cc(CN(c3ccc(C)c(C)c3)S(C)(=O)=O)c(=O)[nH]c2c1`, -50.6%.
For `O=C(Nc1nc(-c2ccc(Br)cc2)cs1)c1c(O)c2ccccc2[nH]c1=O` the value was 8.75%.
Then `O=C(NCCc1nnc2n1CCNCC2)C1(c2ccccc2)CC12CCCC2` (stereo unspecified), with -3.83%; and `COc1ccccc1NC(=O)Cn1ncc2c(N3CCN(c4ccccc4)CC3)ncnc21`, with 74%; and `CC(C)NC(=O)N1CC2(C1)[C@H](c1ccccc1)[C@H](CO)N2C(=O)C1CCOCC1`, with -2.06%.
Consider `O=C(O)CSc1nnc(-c2ccn[nH]2)n1-c1ccccc1Cl`, for which the activity change, negative = inhibition was 55.4%.
For `C=CCn1c(SCc2ccc(C(=O)NCCO)cc2)nc2ccccc2c1=O`, the activity change, negative = inhibition was -34.4%.
Then `COc1ccc(C(=O)N2CC(C(=O)N3CCOCC3)C3(CCOCC3)C2)cc1` (stereo unspecified), with 2.42%; and `Cc1nn(C)c2c1C(c1cc(F)ccc1-n1cccn1)CC(=O)N2` (stereo unspecified), with -37.8%.
For `COc1ccc(S(=O)(=O)Nc2ccc3c(c2)C(=O)N([C@@H](C)CO)C[C@H](C)[C@H](CN(C)Cc2ccc(C(F)(F)F)cc2)OCCCC[C@@H](C)O3)cc1` the value was -47%; for `Cc1ccc(-c2ccccc2-n2cnnc2)o1`, -6.57%; for `Clc1cccc(-c2nnc(-c3nc(NC4CCCC4)c4ccccc4n3)o2)c1`, -77.4% (active).
As to `N#C[C@H]1N[C@H](CO)[C@H]1c1ccc(-c2cccc(F)c2)cc1`, the activity change, negative = inhibition is 17.8%.
Then `C[C@@H]1CN([C@@H](C)CO)C(=O)CCCn2cc(nn2)CO[C@H]1CN(C)S(=O)(=O)c1ccc(-n2cccn2)cc1`, with -114% (active); and `COCc1nnn2c1CN(Cc1ccc(C)s1)CCC2`, with -49.3%; and `Cn1nc(CC(=O)Nc2cccc(Cl)c2)c2ccccc2c1=O`, with -79% (active).
`O=C(Nc1ccc(F)cc1F)c1c(O)c2ccccc2n(-c2ccccc2)c1=O`: the activity change, negative = inhibition was 24%.
Then `CN(CCCC1CCCO1)Cc1ncc[nH]1` (stereo unspecified), with -1.64%.
Consider `N#Cc1ccc(C(=O)N2CCC3C2CCC(=O)N3c2cccnc2)cc1` (stereo unspecified), for which the activity change, negative = inhibition was -20.1%.
For `COc1cccc(-c2nc3c(s2)CN(S(=O)(=O)c2cccc(F)c2)CC3)c1` the value was -87.6% (active); for `CN1CCN([C@H]2CN(Cc3ncc[nH]3)C[C@@H]2O)CC1`, 28%.
As for `CC(=O)N1CC2(CCN(C(=O)C3CCNCC3)CC2)CC1C(=O)O` (stereo unspecified), the activity change, negative = inhibition is -40.5%.
Then `CCOc1ccccc1NC(=O)C(=O)NCCc1csc(-c2cccc(F)c2)n1`, with -13.3%.
For `C[C@@H]1CN([C@H](C)CO)C(=O)c2c(c3ccccc3n2C)-c2ccccc2CO[C@H]1CN(C)C(=O)[C@@H](Cc1ccccc1)N(C)C`, the activity change, negative = inhibition was -51.4%.
Then `COc1cc2c(cc1CNC(=O)c1cc3n(n1)CCCN(C)C3)CCC2`, with 5.16%; and `Cc1ccc(NC(=O)CC(=O)NCCc2cnc[nH]2)cc1Cl`, with 5.77%.
Turning to `COc1cccc(C2=NN(C(=O)C(C)C)C(O)(C(F)(F)F)C2)c1` (stereo unspecified), the activity change, negative = inhibition was -0.0765%.
Then `O=C(Nc1ccc(F)cc1F)N1CCCN(CCOc2ccccc2)CC1`, with 8.95%; and `O=C(O)C1CSC(C2CC=CCC2)N1` (stereo unspecified), with 3.83%; and `CC(C)(C)c1ccc(Oc2ccc(NC(=O)Cc3cccs3)cn2)cc1`, with -76.9% (active).
For `CCCn1cc(S(=O)(=O)NCC2CCC(c3ccc(C(N)=O)c(C)n3)CC2)c(C)n1` (stereo unspecified) the value was 19.4%; for `O=C1N[C@H](c2ccccc2)COCc2cn(nn2)CC[C@H]1Cc1cccc(Cl)c1`, -2.88%; for `Cc1sccc1C(=O)N1CCC2(CC1)CC(NS(C)(=O)=O)C2`, 6.5%.
As for `Nc1cc(C(F)(F)F)c(-c2cc(N3CCOCC3)nc(N3CCOCC3)n2)cn1`, the activity change, negative = inhibition is -74.6% (active).
For `CN(Cc1ccoc1)c1nc(-c2cccnc2)nc2c1cnn2C` the value was -58.5%.
Then `CCc1cnc(N2[C@H](C#N)[C@H](c3ccccc3-c3ccccc3C)[C@H]2CO)s1`, with 18.5%.
Consider `CCS(=O)(=O)N1CCC2(CC1)CN(S(=O)(=O)c1ccc(C)cc1)[C@H](CO)c1[nH]c3cc(OC)ccc3c12`, for which the activity change, negative = inhibition was 268%.
For `NCC(=O)CCC(=O)OCc1ccccc1` the value was 9.17%; for `O=S(=O)(c1ccc(Cl)c(Cl)c1)N1CCC2(CC1)Nc1ccccc1-n1cccc12`, 43%; for `CC1(C)CC(=O)c2cnc3cc(-c4ccccc4)nn3c2C1`, -86.8% (active).
Then `O=C(c1ccoc1)N1CCCn2c(nc(CN3CCCC3)cc2=O)C1`, with -0.164%; and `Cn1c(SCc2csc(C3CCCCC3)n2)nc2ccccc2c1=O`, with -80.1% (active); and `CN(C)c1ncnc2c1CCN(C(=O)c1ccnnc1)CC2`, with -0.9%.
For `COc1ccc2c3c(n(C)c2c1)[C@@H](CO)N(C)CC31CN(S(=O)(=O)c2cccs2)C1` the value was 36%.
Consider `Cc1nn(C)c(C)c1CCC(=O)N[C@H]1CCC(=O)NC1c1cccnc1` (stereo partly specified), for which the activity change, negative = inhibition is 85.1%.
As to `COc1ccc(-c2nc3c(s2)CN(S(=O)(=O)c2ccc(C)cc2C)CC3)cc1OC`, the activity change, negative = inhibition is -101% (active).
On to `Cc1ccc(CN2CCC3(CC2)CC(NC(=O)C2CC2)CCO3)cc1C` (stereo unspecified), for which the activity change, negative = inhibition was -5.15%.
Regarding `Cc1cc(CN(C)C(=O)c2coc(COc3ccc4sc(C)nc4c3)n2)on1`, the activity change, negative = inhibition was 12.7%.
For `CN(C)C(=O)C[C@]12COC[C@H]1CN(Cc1ccc3ccccc3n1)C2` the value was -5.46%; for `CC(NC(=O)CCc1c[nH]c2ccccc12)c1cn2ncsc2n1` (stereo unspecified), 23.4%.
For `Cc1nn(CC(C)C)c2c1C(c1cnn3cccnc13)CC(=O)N2` (stereo unspecified) the value was -4.06%; for `COc1ccc2c(c1)NC1(CCN(S(=O)(=O)c3ccc(F)c(Cl)c3)CC1)c1cccn1-2`, 11.3%.
`COCC#Cc1ccc([C@@H]2[C@@H](CO)N3CCCCN(C(=O)NC4CCCC4)C[C@H]23)cc1`: the activity change, negative = inhibition was -18.5%.
In the case of `Cc1nn(Cc2nc(-c3ccc(NC(=O)C4CCCO4)cc3)oc2C)c(C)c1C` (stereo unspecified), the activity change, negative = inhibition is 33.9%.
For `O=C(C1CCCCC1)N1CCC2(CC1)Nc1ccc(Cl)cc1-n1cccc12` the value was -85.4% (active).
